DRD3 agonist = D3 dopamine receptor (human) agonism | P35462 | D3R DiscoveRx beta-arrestin cells, luminescence, 90 min | max activation, % | 0.58% of 410,000 active; in the data active means max activation above about 30%; further: 0% is about no effect
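Agonist-mode cell screen: cells plated at 1500/well and incubated overnight at 37 °C, then exposed to library compounds for 90 min at 37 °C. Detection reagent was added for 30–60 min at room temperature, and luminescence was read.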
D1 potentiator = potentiators of human D1 dopamine receptor. HEK293 TREx D1 cells, calcium flux, dopamine EC20 potentiation. 0.036% of 360,000 active. P21728. potentiation, % at 10 µM; in the data active means potentiation above about 30%; further: 0% is about no effect
D1 agonist = activates the human D1 dopamine receptor; 1% of 360,000 active; AID 504660; activation, % at 2 µM; HEK293 T-REx D1 cells, calcium flux, agonist mode; P21728; in the data active means activation above about 30%; further: 0% is about no effect
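Agonism was scored from calcium flux recorded over 180 s (1 read/s) after pintool compound addition, following a 10-cycle baseline. Cells were inducible force-coupled HEK293 TREx D1, plated overnight at 30 C and loaded with no-wash calcium dye.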
D3 antag = antagonists of human D3 dopamine receptor; P35462; D3R cells, DiscoveRx beta-arrestin luminescence, antagonist mode; stronger effect = lower value; max response, negative = inhibition, %; 2.5% of 360,000 active; in the data active means max response below about -50%; inconclusive means no clear call, values can overlap the other calls; further: on the % scale 0 is the no-effect control and ±100 the full control effect
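Cells plated overnight at 1500 cells/well, then exposed to library compounds with dopamine controls for 90 minutes at 37 degrees C. DiscoveRx reagent added for 30–60 minutes at room temperature; luminescence read, quantitative HTS format.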
D1 antagonist = antagonists of human D1 dopamine receptor; P21728; HEK293 TREx D1 cells, calcium flux, dopamine EC80; stronger effect = lower value; activity change, negative = inhibition, % at 10 µM; 3.2% of 360,000 active; AID 504652; in the data active means activity change below about -30%; further: on the % scale 0 is the no-effect control and ±100 the full control effect
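Tetracycline-induced HEK293 T-REx cells with force-coupled D1 receptor were loaded with a no-wash calcium dye. Compound was added after a 10 s baseline and read kinetically for 180 s; EC80 dopamine was then added and calcium flux followed another 180 s.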
ERG-DNA inh = blocks human ERG Ets domain binding to DNA; P11308; fluorescence polarization, His-ERG Ets domain / labelled DNA; Potency, µM (top dose mostly 76.9 µM), without a hit: top-dose FP activity, negative = inhibition, hits mostly inhibitors; 0.028% of 370,000 active; active means well fitted inhibition curve with a large enough effect in the polarisation, with a control signal flat; inconclusive means small, poorly fitted or top-dose-only effect, or effect the other way, or a change in a side signal; inactive means no such curve, though single readings can be large or run the other way; the % refers to the polarisation;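 further: polarization taken with two DNA probes labelled with fluorescein and Texas red; potency means the concentration at half of the fitted maximal effect; % of control where 0% means no effect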
Target sequence (P11308 whole entry, looked up, the tested form may be a part): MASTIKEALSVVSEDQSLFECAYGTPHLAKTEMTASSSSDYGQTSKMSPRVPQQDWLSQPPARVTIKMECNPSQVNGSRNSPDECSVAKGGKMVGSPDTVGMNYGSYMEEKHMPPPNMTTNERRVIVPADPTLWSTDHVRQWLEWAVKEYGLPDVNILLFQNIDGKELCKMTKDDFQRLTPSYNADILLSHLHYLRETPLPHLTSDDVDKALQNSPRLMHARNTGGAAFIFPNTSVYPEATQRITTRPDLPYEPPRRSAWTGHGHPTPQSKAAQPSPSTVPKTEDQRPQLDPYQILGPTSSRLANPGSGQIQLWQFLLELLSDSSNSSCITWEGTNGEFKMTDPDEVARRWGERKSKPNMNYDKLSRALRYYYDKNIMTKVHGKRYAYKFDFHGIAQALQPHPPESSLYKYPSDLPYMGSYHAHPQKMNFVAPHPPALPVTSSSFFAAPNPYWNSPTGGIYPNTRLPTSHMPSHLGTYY
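His-tagged ERG Ets domain (1 uM in the protein solution; 300mM KCl, 50mM Tris-HCl, 1mM EDTA, 1mM DTT, pH 7.5) received compound, then a probe mix of 5 nM fluorescein-DNA and 100nM Texas-615-DNA. Fluorescence polarization was read for both dyes.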
An asterisk follows results filed as active; ! = a repeat was not active. Rows were chosen to be rich in hits. Some 6.1% of all compounds tested hit in one or more screens of this group.

Screening COc1cc(CC(=O)OCC(=O)Nc2ccc(Cl)c(S(=O)(=O)N(C)C)c2)cc(OC)c1OC returned DRD3 agonist 5, D1 potentiator -11, D1 agonist 7, D3 antag 18, D1 antagonist -1 and ERG-DNA inh 5%.
COc1ccc(N(C(=O)/C=C/c2ccc(OC)c(OC)c2)C2=CC3CCC(C2)N3C)cc1 (stereo unspecified) was read as DRD3 agonist 5, D1 potentiator -2, D1 agonist 3, D3 antag 2, D1 antagonist 8 and ERG-DNA inh 10%.
For CC(C)C12CN3CC(C(C)C)(CN(C1)C3c1ccccc1)C2O (stereo unspecified) the results were DRD3 agonist -22, D1 potentiator -3, D1 agonist 2, D3 antag -84* and D1 antagonist -6.
Screening O=C(NN=C1CCCC1)c1sc2ccccc2c1Cl returned DRD3 agonist 3, D1 potentiator -2, D1 agonist 0, D3 antag -3, D1 antagonist -14 and ERG-DNA inh -12%.
For COc1ccc(N(CC(=O)Nc2ccc3c(c2)OCCO3)S(=O)(=O)c2c(C)nn(C)c2C)cc1 the results were DRD3 agonist 1, D1 potentiator -6, D1 agonist 1, D3 antag -12, D1 antagonist -30* and ERG-DNA inh -10%.
CN(C)CCCOc1ccc(C(C)(C)c2ccccc2)cc1 was read as DRD3 agonist -8, D1 potentiator -6, D1 agonist 20, D3 antag -68*, D1 antagonist 8 and ERG-DNA inh 1%.
Screening CCOC(=O)c1c(C)nc2c(c1-c1ccccc1)C(=O)c1ccccc1-2 returned DRD3 agonist 41*, D1 potentiator 1, D1 agonist 1, D3 antag 42, D1 antagonist 1 and ERG-DNA inh -3%.
For CC(C)(C)C(=O)NC(NC(=S)Nc1sc2c(c1C#N)CCCC2)C(Cl)(Cl)Cl (stereo unspecified) the results were DRD3 agonist 9, D1 potentiator -2, D1 agonist 15, D3 antag -55*, D1 antagonist -28 and ERG-DNA inh -2%.
Screening Cc1c(NC(=O)CSc2nc3ccccc3[nH]2)c(=O)n(-c2ccccc2)n1C returned DRD3 agonist 7, D1 potentiator 5, D1 agonist 2, D3 antag -78*, D1 antagonist 4 and ERG-DNA inh 0%.
`CC1=NN(C(=O)c2csc(C)c2C)C(O)(C(F)(F)F)C1` (stereo unspecified) gave DRD3 agonist 3, D1 potentiator -1, D1 agonist 0, D3 antag 29, D1 antagonist -2 and ERG-DNA inh -11%.
`OCCN1CCN(CC(O)COc2ccc(-c3ccccc3)cc2)CC1` (stereo unspecified) gave DRD3 agonist 2, D1 potentiator -8, D1 agonist 5, D3 antag -62*, D1 antagonist -24 and ERG-DNA inh 0%.
Screening O=C(COC(=O)c1ccc([N+](=O)[O-])o1)NCCCc1ccccc1 returned DRD3 agonist 4, D3 antag -51* and ERG-DNA inh 4%.
Screening COC(=O)[C@H]1C[C@@H]1[C@H](NC(=O)[C@H]1C[C@@H]1[C@H](NC(=O)OCc1ccccc1)c1ccccc1)c1ccccc1 returned DRD3 agonist -26, D1 potentiator -5, D1 agonist 7, D3 antag -7, D1 antagonist -6 and ERG-DNA inh 9%.
Screening O=C(Nc1ccccc1)c1ccc(Cl)c(S(=O)(=O)Nc2ccccc2)c1 returned DRD3 agonist 0, D1 potentiator -5, D1 agonist 0, D1 antagonist 7 and ERG-DNA inh 2%.
Screening COc1cc2[nH]c(C(=O)NCCc3ccccc3)cc2c(OC)c1OC returned DRD3 agonist -15, D1 potentiator -5, D1 agonist 1, D3 antag -61*, D1 antagonist -2 and ERG-DNA inh 4%.
Screening Cc1c(Cc2c(C)n(C)n(-c3ccccc3)c2=O)c(=O)n(-c2ccccc2)n1C returned DRD3 agonist 2, D1 potentiator 3, D1 agonist 1, D3 antag 1, D1 antagonist 5 and ERG-DNA inh -11%.
Screening Cc1ccc2c(c1)-c1onc(C(=O)N3CCN(c4cc(C)ccc4C)CC3)c1CO2 returned DRD3 agonist 3, D1 potentiator 4, D1 agonist 2, D1 antagonist 9 and ERG-DNA inh 1%.
Screening CCCN1CCN(CCCNC(=S)Nc2ccc3nc(N4CCN(CC)CC4)cc(C)c3c2)CC1 returned DRD3 agonist -18, D1 potentiator -1, D1 agonist 2, D3 antag inconclusive, D1 antagonist 8 and ERG-DNA inh 7%.
CCSc1nnc(-c2sc3nnc(-c4ccccc4)c(-c4ccccc4)c3c2N)o1 was read as DRD3 agonist 3, D1 potentiator 3, D1 agonist 109*, D3 antag 52, D1 antagonist -1 and ERG-DNA inh -4%.
For COC(=O)c1ccccc1NS(=O)(=O)c1ccc(NC(C)=O)cc1 the results were DRD3 agonist 3, D1 potentiator 1, D1 agonist 4, D3 antag 15, D1 antagonist -2 and ERG-DNA inh 10%.
COc1cccc(NC(=O)CC2Oc3ccccc3NC2=O)c1 (stereo unspecified) was read as DRD3 agonist 4, D1 potentiator -2, D1 agonist 0, D3 antag -8, D1 antagonist -3 and ERG-DNA inh 10%.
Screening O=C1COc2ccc(C(=O)COC(=O)Cc3ccc(Cl)cc3)cc2N1 returned DRD3 agonist 7, D1 potentiator 4, D1 agonist 6, D3 antag 0, D1 antagonist 1 and ERG-DNA inh -20%.
For Cc1cc(=O)oc2cc(NS(=O)(=O)c3ccccc3)ccc12 the results were DRD3 agonist 10, D1 potentiator 2, D1 agonist 1, D3 antag 12, D1 antagonist -95* and ERG-DNA inh -12%.
For COc1ccc(OC)c(/C=C2\SC(=S)N(C(C(=O)O)c3ccccc3)C2=O)c1 (stereo unspecified) the results were DRD3 agonist 2, D1 potentiator -2, D1 agonist 35*, D3 antag 23, D1 antagonist -2 and ERG-DNA inh 19%.
For O=C(NCc1ccccn1)c1cccc(S(=O)(=O)Nc2ccc(SC(F)F)cc2)c1 the results were DRD3 agonist 5, D1 potentiator 0, D1 agonist 6, D3 antag 4, D1 antagonist -1 and ERG-DNA inh -5%.
For CC(C)(C)c1ccc(OCCC(=O)NC2=NCCS2)cc1 the results were DRD3 agonist 3, D1 potentiator -9, D1 agonist 9, D3 antag 8, D1 antagonist 14 and ERG-DNA inh 3%.
